Compound activity deposited in PubChem by National Center for Advancing Translational Sciences (NCATS).
APEX1 inh – APE1 (human) endonuclease inhibition. P27695. recombinant APE1, TAMRA/BHQ-2 abasic DNA cleavage fluorescence. Potency, µM (highest dose often 65.8 µM), for inactives: at the highest dose activity change, negative = inhibition, most hits filed as inhibitors. 0.35% of 350,000 active. AID 2517;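 further: plate controls were vehicle for no effect and reference inhibitor for full effect; nearly all actives have a fitted effect of over 55% in size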
Target sequence (P27695 whole entry, looked up): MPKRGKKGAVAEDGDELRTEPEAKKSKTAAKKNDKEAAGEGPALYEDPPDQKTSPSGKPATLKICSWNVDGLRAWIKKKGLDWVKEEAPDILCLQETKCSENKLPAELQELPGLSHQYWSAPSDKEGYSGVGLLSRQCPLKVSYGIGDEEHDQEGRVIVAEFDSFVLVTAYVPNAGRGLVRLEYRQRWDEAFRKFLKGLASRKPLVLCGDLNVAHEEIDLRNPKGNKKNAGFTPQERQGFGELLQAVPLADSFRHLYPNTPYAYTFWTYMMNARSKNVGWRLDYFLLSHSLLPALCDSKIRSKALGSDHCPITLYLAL
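Readout is kinetic fluorescence (ex 525, em 598 nm) from cleavage of 50 nM TAMRA/BHQ-2 THF abasic duplex by 0.75 nM APE1, compound added 15 min beforehand at RT.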
POLB inh – inhibitors of human DNA polymerase beta | 1.3% of 340,000 active | P06746 | Potency, µM (titrated, usually from 114 µM), for inactives: top-dose activity change, negative = inhibition, most hits filed as inhibitors | AID 485314 | Pol beta primer extension/strand displacement, fluorescence kinetic; further: on the % scale 0 is the no-effect control and ±100 the full control effect
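Homogeneous kinetic assay of primer extension and strand displacement by 10 nM Pol beta, preincubated 15 min at room temperature with compound before 50 nM substrate (final) was added. Read at 0 and 10 min; four-parameter Hill fit.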
Pol kappa inh-1 – inhibitors of human DNA polymerase kappa. Q9UBT6. purified Pol kappa, fluorescent DNA synthesis assay, 10 min. Potency, µM (titrated, usually from 107 µM), inactives show at the top dose activity, negative = inhibition, actives largely listed as inhibitors. 0.53% of 400,000 active. AID 588579; further: on the % scale 0 is the no-effect control and ±100 the full control effect
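Activity was followed as the change in fluorescence between reads at 0 and 10 min after starting the reaction with 50 nM substrate. Beforehand, 10 nM polymerase had been preincubated with compound for 15 min at room temperature.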
POLI inh – blocks human DNA polymerase iota activity; Q9UNA4; Potency, µM (doses to about 115 µM), inactives show top-dose activity, negative = inhibition, usual class: inhibitors; Pol iota fluorescent replication assay, 10 min; 1% of 390,000 active
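Pol iota at 10 nM preincubated 15 min with compounds at room temperature; reaction started with fluorescent substrate, 50 nM final. Fluorescence read kinetically at 0 and 10 min; buffer-only wells as negative control.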
L3MBTL1 block – blocks human L3MBTL1; 0.66% of 230,000 active; Q9Y468; AlphaScreen L3MBTL1–H3K9me1 peptide binding; Potency, µM (doses to about 57.1 µM), inactives show at the highest dose activity, negative = inhibition, actives largely listed as inhibitors; further: on the % scale 0 is the no-effect control and ±100 the full control effect; nearly all actives have a fitted effect of over 60% in size
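AlphaScreen assay: L3MBTL1 (50 nM final) was preincubated 30 min at room temperature with biotinylated H3(1-15)K9me1 peptide (75 nM final), then 30 min with library compounds; streptavidin donor and nickel chelate acceptor beads (10 ug/mL final) added, 30 min dark.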
Pol eta inh-1 – inhibitors of human DNA polymerase eta; Q9Y253; recombinant Pol eta, fluorescent DNA replication assay; Potency, µM (titrated, usually from 114 µM), inactives show at the top dose activity change, negative = inhibition, actives largely listed as inhibitors; 1.2% of 390,000 active; further: on the % scale 0 is the no-effect control and ±100 the full control effect
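Fluorescent replication assay: 50 nM final substrate added after a 15 min room-temperature compound preincubation with 10 nM enzyme. Signal taken at 0 min and again at 10 min.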
Pol kappa inh-2 – confirmation of human DNA polymerase kappa inhibitors; shares compounds with Pol eta inh-1; 76% of 920 active; AID 720501; purified Pol-kappa, fluorescent strand-displacement substrate; Potency, µM, most hits filed as inhibitors
Pol eta inh-2 – confirmation of human DNA polymerase eta inhibitors. shares compounds with Pol eta inh-1. Pol eta primer extension, TAMRA/BHQ fluorescence, 10 min. Potency, µM, usual class: inhibitors. 64% of 2,600 active. AID 720502
* hit, by the source's call; [ ] = remark or other dose. The list is not random: actives were taken first. Their share in the collection is about 2.5%. The call rests on the fitted dose curve; in most records, active means well fitted curve in the direction sought with a large enough effect; inconclusive means small, poorly fitted or top-dose-only effect, or another doubt; inactive means no such curve, though single readings can be large; an effect the other way counts as inactive or inconclusive. Potency means the concentration at half of the fitted maximal effect.

CCc1ccc(NS(=O)(=O)c2ccc3[nH]cc(C(=O)N4CCCCCC4)c(=O)c3c2)cc1 was read as POLB inh inconclusive, Pol kappa inh-1 -31%, POLI inh inconclusive and Pol eta inh-1 -3%.
For O=C(NC[C@@H]1CCCO1)c1cccc2c1C(=O)c1ccc(Cl)cc1S2(=O)=O the results were APEX1 inh -4%, Pol kappa inh-1 -10%, POLI inh 12%, L3MBTL1 block 9% and Pol eta inh-1 inconclusive.
Screening Cc1ccc(C(=O)N/C(=C\c2ccc(C)o2)C(=O)O)cc1 returned APEX1 inh 3%, POLB inh inconclusive, Pol kappa inh-1 inconclusive, POLI inh -22%, L3MBTL1 block inconclusive, Pol eta inh-1 32µM* and Pol eta inh-2 inconclusive.
For O=Cc1ccc(-c2cccc(C(=O)O)c2)o1 the results were APEX1 inh -14%, POLB inh inconclusive, Pol kappa inh-1 inconclusive, POLI inh inconclusive, L3MBTL1 block inconclusive, Pol eta inh-1 10µM* and Pol eta inh-2 48*.
Screening O=C(O)c1cccc(N2CCCC2)c1 returned APEX1 inh -2%, POLB inh 2%, Pol kappa inh-1 -14%, POLI inh inconclusive, Pol eta inh-1 inconclusive and Pol eta inh-2 76*.
`COc1ccc(Cn2c(O)c(C=Nc3ccccc3C(=O)O)c3ccccc3c2=O)cc1` gave APEX1 inh -9%, POLB inh inconclusive, Pol kappa inh-1 -45%, POLI inh inconclusive, L3MBTL1 block -23%, Pol eta inh-1 20µM* and Pol eta inh-2 67*.
`COc1ccccc1-c1noc(-c2ccncc2)n1` gave APEX1 inh 3%, POLB inh 8%, Pol kappa inh-1 -6%, POLI inh 1%, L3MBTL1 block -13%[11.4 µM] and Pol eta inh-1 -16%.
Cc1cc(C)nc(NC(=O)/C=C/c2ccccc2Cl)n1 was read as APEX1 inh -1%, POLB inh 1%, Pol kappa inh-1 -2%, POLI inh 23%, L3MBTL1 block -3% and Pol eta inh-1 -17%.
`Cc1occc1-c1nnc(SCC(=O)NC(C)(C)C)n1CC(C)C` gave APEX1 inh 0%, POLB inh 10%, Pol kappa inh-1 -3%, POLI inh 27%, L3MBTL1 block 1% and Pol eta inh-1 -13%.
C/C(N)=C(/C#N)C(=O)CSc1nnnn1-c1ccccc1 was read as APEX1 inh inconclusive, POLB inh 35µM*, Pol kappa inh-1 -13%, POLI inh inconclusive, L3MBTL1 block -13%, Pol eta inh-1 16µM* and Pol eta inh-2 27*.
For COc1ccc(-c2cc(C(F)(F)F)n3nc(C(=O)NCC45CC6CC(CC(C6)C4)C5)cc3n2)cc1OC the results were POLB inh 3%, Pol kappa inh-1 -15%, POLI inh -4% and Pol eta inh-1 0%.
For Cc1cccc(Oc2ccc(NC(=O)C3=CC=CN4CCS(=O)(=O)N=C34)cc2)c1 the results were APEX1 inh 1%, Pol kappa inh-1 -13%, POLI inh 36%, L3MBTL1 block -1% and Pol eta inh-1 inconclusive.
O=C(O)c1cccc(N/N=C/C2=C(Cl)c3cc(Cl)ccc3SC2)c1 was read as APEX1 inh inconclusive, POLB inh inconclusive, Pol kappa inh-1 -19%, POLI inh inconclusive, Pol eta inh-1 50µM*, Pol kappa inh-2 inconclusive and Pol eta inh-2 inconclusive.
Screening O=[N+]([O-])c1cc(Cl)ccc1N1CCCC1 returned APEX1 inh 0%, POLB inh 8%, Pol kappa inh-1 1%, POLI inh 43%, L3MBTL1 block inconclusive and Pol eta inh-1 -12%.
Screening C=CCn1c(SCC(=O)Nc2cccc(S(N)(=O)=O)c2)nc2sc(C)c(C)c2c1=O returned APEX1 inh 29%, Pol kappa inh-1 -15%, POLI inh 2%, L3MBTL1 block -7% and Pol eta inh-1 -11%.
For CC(C)c1ccc(NS(=O)(=O)c2ccc3[nH]cc(C(=O)N4CCCC4)c(=O)c3c2)cc1 the results were POLB inh inconclusive, Pol kappa inh-1 inconclusive, POLI inh 79µM*, Pol eta inh-1 inconclusive and Pol eta inh-2 43*.
Screening Cc1ccc2c(=O)cc(C(=O)Nc3nc4ccc(Cl)cc4s3)oc2c1C returned POLB inh 6.3µM*, Pol kappa inh-1 inconclusive, POLI inh inconclusive, Pol eta inh-1 79µM* and Pol eta inh-2 inconclusive.
Screening CC(NC(=O)C(=O)NCCN1CCN(C(=O)c2ccc([N+](=O)[O-])cc2)CC1)c1ccccc1 (stereo not drawn) returned APEX1 inh 0%, POLB inh 18%, Pol kappa inh-1 -6%, POLI inh 52% and Pol eta inh-1 -11%.
COc1cc(/C=C2/C(=O)NN(c3cccc(C)c3)C2=O)cc([N+](=O)[O-])c1O was read as APEX1 inh inconclusive, POLB inh inconclusive, Pol kappa inh-1 inconclusive, POLI inh inconclusive, L3MBTL1 block inconclusive, Pol eta inh-1 22µM* and Pol eta inh-2 inconclusive.
Screening COc1ccc(NC(=O)CSc2sc3c(O)cc(=O)[nH]c3c2C#N)c(OC)c1 returned APEX1 inh 1%, POLB inh 1.6µM*, Pol kappa inh-1 inconclusive, POLI inh 2.5µM*, Pol eta inh-1 22µM*, Pol kappa inh-2 inconclusive and Pol eta inh-2 inconclusive.
For CCN(CC)c1ccc(/C=C2\C(=O)c3ccc(C(=O)O)cc3C2=O)cc1 the results were APEX1 inh inconclusive, POLB inh 40µM*, Pol kappa inh-1 inconclusive, POLI inh inconclusive, L3MBTL1 block inconclusive, Pol eta inh-1 7.9µM* and Pol eta inh-2 27*.
Screening CCOc1cc(C(c2c(C)[nH][nH]c2=O)c2c(C)[nH][nH]c2=O)ccc1OCc1ccc([N+](=O)[O-])cc1 returned APEX1 inh -9%, POLB inh 0%, Pol kappa inh-1 0%, POLI inh inconclusive and Pol eta inh-1 -15%.
